Measurements taken from PubChem BioAssay AID1851 (National Center for Advancing Translational Sciences (NCATS), 2009).
Values joined by “and” are separate entries in the source; they are usually repeats but may differ in a detail not shown here. Equal values may be shown once. The whole screen tested about 16,000 compounds, of which about 5,800 (36%) were called active. About 23% were inconclusive and are not listed. Calls come from the whole dose curve; as a rule, active = well fitted curve in the direction sought with a large enough effect; inconclusive = small, poorly fitted or top-dose-only effect, or effect the other way; inactive = no such curve, though single readings can be large or run the other way. This is one part of the list. More than one record can exist for a structure, and the calls need not agree.
% is set by controls: 0 for no effect and ±100 for the full control effect.

Each compound was assayed against Cytochrome P450 2C19 (Homo sapiens) (UniProt P33261) (assay: Cytochrome panel assay with activity outcomes). Settings: recombinant CYP, pro-luciferin dealkylation, luminescence, p450-cyp2c19; series mostly up to 57.1 µM; activity, negative = inhibition: at the top concentration.
Cytochrome P450 2C19 (Homo sapiens), sequence (P33261 whole entry, looked up): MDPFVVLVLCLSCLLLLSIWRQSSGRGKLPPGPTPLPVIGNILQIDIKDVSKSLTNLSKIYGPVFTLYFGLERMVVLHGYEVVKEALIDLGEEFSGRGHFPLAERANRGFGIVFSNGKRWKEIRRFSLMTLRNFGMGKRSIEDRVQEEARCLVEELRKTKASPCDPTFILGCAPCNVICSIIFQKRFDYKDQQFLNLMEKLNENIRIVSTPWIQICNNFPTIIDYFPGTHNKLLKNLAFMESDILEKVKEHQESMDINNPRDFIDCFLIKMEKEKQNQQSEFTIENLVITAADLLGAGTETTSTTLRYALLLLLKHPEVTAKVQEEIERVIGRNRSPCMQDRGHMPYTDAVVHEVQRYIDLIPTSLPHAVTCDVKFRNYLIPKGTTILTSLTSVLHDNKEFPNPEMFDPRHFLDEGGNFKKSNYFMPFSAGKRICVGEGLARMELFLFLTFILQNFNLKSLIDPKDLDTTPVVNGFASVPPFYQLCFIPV
With `COC(=O)Cc1cc(=O)n2[nH]c(C)c(-c3ccccc3)c2n1` the “activity, negative = inhibition” value was -19% (inactive).
With `Nc1ccc(N=Nc2c(S(=O)(=O)O)cc3ccccc3c2S(=O)(=O)O)cc1` the activity, negative = inhibition was 1.46% [at 11.4 µM] (inactive).
`CS(=O)(=O)Nc1cccc(-c2nc(NCc3cccs3)c3ccccc3n2)c1` was tested, and the AC50 was 10 µM (active).
`Cc1nnc(NC(=O)c2oc3c(ccc4ccccc43)c2C)s1` was tested, and the AC50 was 10 µM (active).
`COc1ccccc1-c1ccc2ncnc(N3CCOCC3)c2c1` was tested, and the AC50 was 1.26 µM (active).
In the case of `CN(C)C(=O)c1ccc(-c2nccc(NCc3ccccc3)n2)cc1`, the “activity, negative = inhibition” value is reported as -44.6% (inactive).
`Cc1cccc2c1OCC/C2=N\NC(=O)COc1ccccc1` was tested, and the AC50 was 3.16 µM (active).
For `COc1ccccc1CN1CCC2(CC1)CCN(C(=O)c1cccn1C)CC2`, the “activity, negative = inhibition” value was 2.93% (inactive).
For `Cc1ccc(C(=O)COC(=O)CNC(=O)Cc2ccccc2)cc1[N+](=O)[O-]`, the AC50 was “inactive”.
For `Cc1ccc(OC(=O)c2cccc(C(=O)Oc3ccc(C)cn3)n2)nc1`, the “activity, negative = inhibition” value was -1.57% (inactive).
In the case of `CN(C)CCNc1oc(COc2ccc(Cl)cc2Cl)nc1C#N`, the “activity, negative = inhibition” value is reported as 0.262% (inactive).
For `O=C(O)CC12C[C@H]3C[C@@H](CC(O)(C3)C1)C2`, the activity, negative = inhibition was 7.05% [at 11.4 µM] (inactive).
`C/C=C\C[C@@H](C)[C@@H](O)[C@H]1C(=O)N[C@@H](CC)C(=O)N(C)CC(=O)N(C)[C@@H](CC(C)C)C(=O)N[C@@H](C(C)C)C(=O)N(C)[C@@H](CC(C)C)C(=O)N[C@@H](C)C(=O)N[C@H](C)C(=O)N(C)[C@@H](CC(C)C)C(=O)N(C)[C@@H](CC(C)C)C(=O)N(C)[C@@H](C(C)C)C(=O)N1C` was tested, and the “activity, negative = inhibition” value was -9.22% (inactive).
In the case of `O=C(O)c1cc(-c2ccc3cc4c(cc3c2)OCO4)nc2ccccc12`, the activity, negative = inhibition is reported as 35.1% [at 11.4 µM] (inactive).
With `O=C(O)CN(CCOCCOCCN(CC(=O)O)CC(=O)O)CC(=O)O` the “activity, negative = inhibition” value was 9.23% (inactive).
`O=C(CSc1nc2ccccc2o1)NC(=O)NCc1ccccc1` was tested, and the AC50 was 3.55 µM (active).
With `COc1ccc(OC)c2c(=S)c3ccccc3[nH]c12` the “activity, negative = inhibition” value was -15% (inactive).
`Cc1cc(C)c2[nH]c(=O)c(CN(Cc3ccco3)C(=O)c3cccs3)cc2c1` was tested, and the AC50 was 1.78 µM (active).
`COc1ccc(CCNC(=O)CCCCCN2C(=O)c3ccccc3C2=O)cc1` was tested, and the AC50 was 2.51 µM (active).
With `COCCNc1cc(-c2ccccc2CN(C)C)ncn1` the “activity, negative = inhibition” value was 26.2% (inactive).
In the case of `CCCCSc1nc(C)cc(C)c1S(=O)(=O)c1ccccc1C`, the AC50 is reported as 0.562 µM (active).
In the case of `COc1cc(NS(C)(=O)=O)ccc1Nc1c2ccccc2nc2ccccc12`, the AC50 is reported as “inactive”.
In the case of `COc1ccc2[nH]cc(CCNc3nc(-c4cccnc4)nc4ccccc34)c2c1`, the AC50 is reported as 0.501 µM (active).
For `N#C/C(=C\c1ccc(Cl)cc1)c1nc2ncccc2[nH]1`, the AC50 was 25.1 µM (active).
With `Cc1ccc(C(=O)NCCCN2CCOCC2)cc1N1CCCC1=O` the “activity, negative = inhibition” value was -14.7% (inactive).
In the case of `CC(C)NC[C@H](O)COc1cccc2ccccc12`, the AC50 is reported as “inactive”.
`COc1ccccc1-c1nc(NC2CC2)c2ccccc2n1` was tested, and the “activity, negative = inhibition” value was -15.4% (inactive).
With `CC(C)=NOCc1ccc(-c2cc(-c3ccccc3)no2)cc1` the activity, negative = inhibition was -13.3% [at 11.4 µM] (inactive).
`Cn1cc(-c2nc3cncnc3n(Cc3ccccc3Cl)c2=O)c2ccccc21` was tested, and the “activity, negative = inhibition” value was 1.7% (inactive).
For `O=C1CS/C(=C\[N+](=O)[O-])N1c1ccc(OC(F)(F)F)cc1`, the AC50 was 3.98 µM (active).
`CCOC(=O)[C@@]12C[C@@H]1/C(=N/O)c1ccccc1O2` was tested, and the “activity, negative = inhibition” value was -14.2% (inactive).
With `Cc1ccc(C)c(Cn2cnc3c(cnn3C(C)(C)C)c2=O)c1` the AC50 was 0.398 µM (active).
For `Cc1ccccc1NC1=NC(=S)N(c2ccccc2)C12CCOC(C)(C)C2` (configuration not stated), the “activity, negative = inhibition” value was -25.6% (inactive).
With `CCCN1C[C@@H](CSC)C[C@H]2c3cccc4[nH]cc(c34)C[C@@H]21` the “activity, negative = inhibition” value was 43.8% (inactive).
For `COC(=O)C(Cc1ccc(OC(=O)c2ccc(Cl)cc2)cc1)N1Cc2ccccc2C1=O` (configuration not stated), the AC50 was 2.82 µM (active).
For `N[C@@H](C(=O)O)c1ccc(C(=O)O)c(C(=O)O)c1`, the AC50 was 316 nM (active) and inactive and 3.16 µM (active).
In the case of `FC(F)(F)c1ccccc1-c1cc(NCc2cccs2)ncn1`, the AC50 is reported as 0.794 µM (active).
With `COc1ccc2cc3cc(C(=O)Nc4ccc5c(c4)OCO5)oc3nc2c1` the AC50 was 7.08 µM (active).
In the case of `Cc1cccc(NC(=O)Cn2c(=O)oc3ccccc32)c1`, the AC50 is reported as 3.16 µM (active).
In the case of `CC(=O)OC[C@@H]1O[C@H](CCON=C(C)C)C=C[C@@H]1OC(C)=O`, the activity, negative = inhibition is reported as -20.6% [at 11.4 µM] (inactive).
For `C/C(CCN1CCCc2nc(C)c(C)cc21)=N\OC[C@@H](O)COCc1ccco1`, the activity, negative = inhibition was 7.43% [at 11.4 µM] (inactive).
`Cc1ccc(OCC(=O)N/N=C\c2c(C)n(C)c3ccccc23)c([N+](=O)[O-])c1` was tested, and the AC50 was 8.91 µM (active).
`CS(=O)(=O)N1N=C(c2ccc(Br)cc2)CC1c1ccc2c(c1)OCO2` (configuration not stated) was tested, and the AC50 was 0.178 µM (active).
In the case of `O=c1cnc2cnc(N3CCOCC3)nc2n1CCc1ccccc1`, the AC50 is reported as 0.1 µM (active).
For `O=C(Cn1cnc2ccccc2c1=O)Nc1nnc(SCc2ccccc2)s1`, the AC50 was 15.8 µM (active).
For `Nc1cc(=O)nc(SCC(=O)Nc2cccc3ccccc23)n1CCc1ccccc1`, the AC50 was 14.1 µM (active).
In the case of `O=S(=O)(c1ccccc1)N1CCC2(CC1)CN(Cc1ccccc1)C2`, the “activity, negative = inhibition” value is reported as -18.1% (inactive).
For `Clc1ccc2c(NCCNC3CCCCC3)ccnc2c1`, the activity, negative = inhibition was 41% [at 11.4 µM] (inactive).
`CNC(=O)[C@@H]1O[C@@H](n2cnc3c(NCc4ccc(N)cc4)ncnc32)[C@@H](O)[C@H]1O` was tested, and the “activity, negative = inhibition” value was 20.5% (inactive).
For `COc1ccc(O)c(/C=N/NC(=O)c2ccc(OCc3cccc(Br)c3)cc2)c1`, the “activity, negative = inhibition” value was -4.51% (inactive).
For `N#CCCn1c(=O)cnc2cnc(N3CCNCC3)nc21`, the “activity, negative = inhibition” value was 33.4% (inactive).
With `COc1ccc(Nc2ncnc3sc(-c4ccccc4)cc23)cc1` the AC50 was 3.16 µM (active).
In the case of `CC(=O)Nc1ccc(OCC(O)Cn2cnc3ccccc32)cc1` (configuration not stated), the AC50 is reported as 22.4 µM (active).
In the case of `N[C@@H](Cc1ccnnc1)C(=O)O`, the activity, negative = inhibition is reported as 35.8% [at 11.4 µM] (inactive).
With `COc1cc(/C=C(\C#N)C(=O)c2ccc(O)c(O)c2)cc(I)c1O` the “activity, negative = inhibition” value was -22.9% (inactive).
`Cc1ccccc1-c1cc(Nc2ccccc2)ncn1` was tested, and the AC50 was 3.16 µM (active).
With `CCc1nnc(NC(=O)C2Cc3ccccc3CN2S(=O)(=O)c2ccc(C)cc2)s1` (configuration not stated) the AC50 was 0.631 µM (active).
For `CCN(CC)c1ccc2c(Cl)cc(=O)oc2c1`, the AC50 was 11.2 µM (active).
`CCS(=O)(=O)N1CCC(C(=O)NCc2ccccc2OC)CC1` was tested, and the AC50 was 39.8 µM (active).
`CCOC(=O)CN(C(=O)CCC(=O)Nc1cc(C)on1)C(C(=O)NC1CCCC1)c1cccnc1` (configuration not stated) was tested, and the AC50 was 28.2 µM (active).
In the case of `O=C(NCCN1CCOCC1)c1csc2c1CCCCC2`, the AC50 is reported as 28.2 µM (active).
For `CCC(C)n1c(NC(=O)c2ccccc2)c(C#N)c2nc3ccccc3nc21` (configuration not stated), the AC50 was 28.2 µM (active).
